Only some compounds are listed: those with a hit (about 2.7% of all), similar ones and a draw of the others.
HIF-2a inh: blocks HIF-2a reporter activity. inhibition, % at 18.8 µM. 786-0 RCC cells HIF-2a reporter, luciferase luminescence, overnight. 360,000 compounds, 0.72% hits;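 active = inhibition of the luminescence signal of 40% or more relative to plate controls, in a single-dose primary screen at 18.75 µM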
TRPM1 prom inh: MITF TRPM1 promoter inhibition in SK-MEL-5 cells. AID 488899. inhibition, % at 12.5 µM. SK-MEL-5 TRPM1 promoter luciferase, 24 h. 330,000 compounds, 0.83% hits;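 active = mean inhibition across replicates of 60% or more, whatever share of single replicates reaches that level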
KKLEB tox: counter-screen for CF NF-kB inhibitors: cytotoxicity | activity change (cytotoxicity), % at 5 µM | 360,000 compounds, 0.36% hits | KKLEB CF airway cells viability, ATPlite luminescence, overnight; hits give low values; cells stimulated with P. aeruginosa culture filtrate;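 active = corrected activity change at or below -50% at 5 µM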
CF NFkB block: cystic fibrosis NF-kB activation inhibition; KKLEB NF-kB-GFP reporter, PAF-induced, GFP fluorescence overnight; inhibition, % at 5 µM; 360,000 compounds, 0.86% hits;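 active = at least 50% inhibition at 5 µM, scaled per plate between neutral and stimulator controls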;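 note: PAF is a Pseudomonas aeruginosa culture filtrate used as stimulus; plate controls were PAF-stimulated DMSO wells for no effect and unstimulated DMSO wells for full effect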
Shn3 inh set2: inhibitors of Schnurri-3 3'UTR reporter in osteoblasts. 360,000 compounds, 0.52% hits. inhibition, % at 12.5 µM. Clone20 osteoblast Shn3 3'UTR firefly luciferase, 24 h;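 active = mean inhibition of at least 75% with every replicate also reaching 75%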;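 note: 0% = median of neutral control wells and 100% = pilot-screen positive control compound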
Peg3 promoter: reduces Peg3 promoter-driven luciferase expression in HeLa; HeLa PEG-Prom luciferase reporter, luminescence, overnight; inhibition, % at 20 µM; 360,000 compounds, 1.7% hits;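 active = inhibition of at least 50% at 20 µM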
Starred values were filed as active, the others as inactive; · = no result given.

SMILES	HIF-2a inh	TRPM1 prom inh	KKLEB tox	CF NFkB block	Shn3 inh set2	Peg3 promoter
c1ccc(-c2cc3nc(NCC4CC4)nc(NCC4CCCCC4)c3s2)cc1	16	·	-84*	82*	88*	93*
CCOc1ccc(N=Nc2ccc(O)c3ncccc23)cc1	7	70*	7	-38	90*	22
CCC1(c2ccccc2)NC(=O)N(CC(=O)NCc2ccc(OC)cc2)C1=O (centres undefined)	13	-2	6	-6	-12	2
COc1ccc(C(=O)CCS(=O)(=O)c2ccc(C)cc2)cc1OC	22	-3	8	26	-24	59*
CSCCC(NC(=O)COc1ccccc1)C(=O)NCc1cccs1 (centres undefined)	13	6	12	-10	9	-3
c1ccc2c(c1)OCCOCCOCCOCCOCCOc1ccccc1OCCOCCOCCO2	-10	29	10	-2	86*	29
CCOC(=O)Cn1c(=NC(=O)c2ccc([N+](=O)[O-])s2)sc2ccccc21	13	73*	-6	-3	15	-9
O=C(NCc1ccccc1)c1cccc(COc2ccc3c(c2)CCC3)c1	15	21	-9	-11	-17	-119
O=c1[nH]c(Nc2ccccc2Cl)cc2ccccc12	-114	-7	-14	2	-32	-136
c1ccc(-c2cc3nc(NCc4cccs4)nc(NCc4ccc5occc5c4)c3s2)cc1	-95	·	-26	-1	30	64*
CC(=O)C1=C(C)NC(SCC(=O)c2cc(Cl)ccc2Cl)=C(C#N)C1c1ccco1 (centres undefined)	-3	13	-15	8	81*	27
C=C(NC(=O)C(=C)NC(=O)c1csc(C2=NC3c4csc(n4)C4NC(=O)c5csc(n5)C(C(C)(O)C(C)O)NC(=O)C5CSC(=N5)/C(=C/C)NC(=O)C(C(C)O)NC(=O)c5csc(n5)C3(CC2)NC(=O)C(C)NC(=O)C(=C)NC(=O)C(=C)NC(=O)C(C(C)C)NC2C=Cc3c(C(C)O)cc(nc3C2O)C(=O)OC4C)n1)C(N)=O (centres undefined)	64*	94*	-16	-113	86*	81*
CC1CCCCC12NC(=O)N(CC(=O)OCC(=O)NC(=O)c1ccccc1)C2=O (centres undefined)	4	11	-2	15	-6	3
CSCc1c(C(=O)OCC(=O)c2ccc[nH]2)oc2ccccc12	7	10	2	-6	-1	-2
CC(C)(C)C(=O)Nc1ccc(-c2cc3cc(Cl)ccc3o2)cc1	-32	-13	-15	16	-14	-105
Cc1ccccc1[C@@]1(C)ON(c2ccccc2C(F)(F)F)C1=O	29	26	5	49	-18	79*
COc1ccc(CCN2C(=O)CSC2=S)cc1OC	61*	15	-11	16	0	60*
O=C(Cc1ccc([N+](=O)[O-])cc1)N/N=C/c1cccs1	-8	-9	-9	-9	0	5
O=C(O)CCCCCN1C(=O)/C(=C/c2cn(-c3ccccc3)nc2-c2cccs2)SC1=S	-11	-3	-9	68*	16	4
O=C(Nc1nc(-c2cccs2)cs1)c1ccc([N+](=O)[O-])o1	-10	86*	-13	76*	-5	-21
CC(CCCC(C)(C)O)NC(=O)c1cc(COc2ccc3ncccc3c2)on1 (centres undefined)	11	11	-6	17	90*	7
COc1ccc(C(C(=O)NC2CCCC2)N(C(=O)c2snc(-c3ccc(F)cc3)c2N)c2ccccc2)cc1 (centres undefined)	16	18	-10	-5	5	39
Cc1c(C)c2ccc(OC(C)C(=O)NC3CCN(Cc4ccccc4)CC3)cc2oc1=O (centres undefined)	-11	5	-12	-18	-13	-4
CC(C)C[C@H]1CNC(=S)N1CC1CCN(CC2CCC(C(C)(C)C)CC2)CC1 (some centres undefined)	-13	31	-3	19	93*	37
Oc1ccc(/C=N\Nc2cc(N3CCOCC3)nc(N3CCOCC3)n2)c(O)c1	-16	3	3	4	9	10
SMILES	HIF-2a inh	TRPM1 prom inh	KKLEB tox	CF NFkB block	Shn3 inh set2	Peg3 promoter
O=c1c2ccccc2oc2ccc(C#CC3(O)CCCCC3)cc12	-2	4	-57*	-28	2	37
Cc1ccc(NC(=O)C2CCCN(S(=O)(=O)c3c(C)noc3C)C2)cc1 (centres undefined)	16	4	-9	-2	85*	14
CC(C)C[C@H]1CNC(=S)N1C[C@H]1CCCN1C[C@H](Cc1ccc(O)cc1)N1C[C@H](Cc2ccc(O)cc2)N(CC2CCCCCC2)C1=S	-19	·	-59*	71*	5	101*
O=C1c2ccccc2-c2nccnc21	0	15	-3	13	-7	-7
O=C(/C=C/Nc1cccc(F)c1)c1ccco1	-252	-83	-2	-3	-81	-275
O=C1CN(C(=S)NC(=O)c2ccccc2[N+](=O)[O-])CCN1	14	-10	10	-17	-5	7
C=CCN1C(=O)c2ccc(C(=O)N(CC)CC(=O)Nc3cc(Cl)ccc3C)cc2C1=O	14	-1	-8	12	-11	-12
Cc1ccc(N(CC(=O)Nc2ccc(Br)c(C)c2)S(=O)(=O)c2c(C)[nH]c(=O)[nH]c2=O)cc1	11	7	4	-3	-4	5
c1ccc(C2(CN3CCNC[C@H]3Cc3cccc4ccccc34)CC2)cc1	10	·	-2	1	6	79*
N#Cc1ccc(/C=C/C(=O)c2cccnc2)cc1	14	20	1	-2	62	70*
O=C(N/N=C/c1ccc([N+](=O)[O-])o1)c1cc(-c2cccc(Br)c2)nc2ccccc12	-78	59	1	-34	5	-65
N#CCSc1nc2ccccc2c2nc3ccccc3n12	-4	77*	-46	42	0	40
CN(C)c1ccc(CNCCC(Cc2ccccc2)c2ccco2)cc1 (centres undefined)	5	0	0	-17	56	50*
O=C(NC(=S)Nc1ccccc1N1CCCCC1)c1ccco1	-6	0	-5	-12	-26	28
O=C(CN1CC(=O)Oc2ccccc21)OCC(=O)c1ccccc1	18	16	-59*	50*	13	59*
CN1CCN(C2=C(Cl)C(=O)c3ccccc3C2=O)CC1	12	100*	-3	34	73	65*
O=[N+]([O-])c1ccc(Cl)c(NC(=S)N2CCCC2)c1	-105	-28	-14	-8	-55	-96
COc1ccc(CCNC(=O)c2cc3c(=O)n4cccc(C)c4nc3n(CCCN3CCOCC3)c2=N)cc1	8	73*	-5	-12	22	57*
COc1cc(CCNC2=CC(=O)c3ncccc3C2=O)ccc1O	39	113*	-2	78*	21	27

Source: PubChem
